Test results as given in PubChem BioAssay (Tox21).
Inconclusive results are not listed. Where a call stands in place of a potency, no number is given. A number with no mark means an inactive call. Activity calls are given as the source filed them. The call rests on the fitted dose curve.

assay: p53 small molecule agonists, cell-based qHTS assay with rat liver microsomes (AID 1963578); details: HCT-116 p53RE-bla, beta-lactamase ratio, 16 h; series mostly up to 66 µM
Excerpt: U.S. Tox21 Program National Center for Advancing Translational Sciences [NCATS] Division of Preclinical Innovation [DPI] U.S. Environmental Protection Agency [EPA] National Institutes of Environmental Health Sciences [NIEHS] National Toxicology Program [NTP] U.S. Food and Drug Administration [FDA] Tox21 Assay Overview: p53, a tumor suppressor protein, is activated following cellular insult, including DNA damage and other cellular stresses. The activation of p53 regulates cell fate by inducing DNA repair, cell cycle arrest, apoptosis, or cellular senescence. The activation of p53, therefore, is a good indicator of DNA damage and other cellular stresses. […] The activation of the reporter gene under culture conditions can be detected by fluorescence intensity. This cell line was used to screen the Tox21 10K compound library in the condition of presence of rat liver microsomes and to identify agonists that activate the p53 signaling pathway after in vitro metabolic activation (Ooka et al., Archive of Toxicology 96:1975-1987, 2022).
Tox21 Assay Protocol Summary: The p53RE-bla cells were dispensed at 4,000cells/3ul/well in 1536-well black-clear bottom plates. After the assay plates were incubated at 37 C, 5% CO2 incubator for 5 hours, 23 nL of compounds dissolved in DMSO, positive controls or DMSO only was transferred to the assay plate. Following compound addition, 3 uL of rat liver microsomes (Molecular Toxicology, Boone, NC) at final concentration of 0.5 mg/mL and 1uL of Beta-Nicotinamide adenine dinucleotide 2-phosphate (NADPH) at final concentration of 0.5 mg/mL were transferred to the assay plate. The plates were incubated at 37 C for 16 hours. 1 uL of LiveBLAzer detection mixture was added to each well and the plates were incubated at room temperature in the dark for 2 h.

SMILES	Potency	activation
NCC1CCC(C(=O)Oc2ccc(CCC(=O)O)cc2)CC1 (stereo not given)	inactive	–
O=C(O)CCC(=O)c1ccc(-c2ccccc2)cc1	inactive	–
Cc1ccsc1/C=C/C1=NCCCN1C	inactive	–
O=S(=O)(O)CCO	inactive	–
O=C(O)c1ccc2cc(O)ccc2c1	inactive	–
O=CC(=O)c1ccccc1	inactive	–
C=Cc1ccccc1	inactive	–
O=C(O)c1ccccc1NCCc1ccccc1	inactive	–
C[N+]1(CC2COC(c3ccccc3)(c3ccccc3)O2)CCCCC1 (stereo not given)	–	-0.64% [at 13.6 µM]
CCC1CO1 (stereo not given)	inactive	–
CN1CCC[C@@H]1Cc1c[nH]c2ccc(CCS(=O)(=O)c3ccccc3)cc12	inactive	–
OCC(CBr)(CBr)CBr	inactive	–
Cc1c(NC(C)C)c(=O)n(-c2ccccc2)n1C	inactive	–
O=C(CCCCCCCCc1cccnc1)N1CCC(C=C(c2ccccc2)c2ccccc2)CC1	inactive	–
CC(C)=CCC/C(C)=C/COC=O	inactive	–
CCCOC(=O)c1ccc(N)cc1	inactive	–
COCCO	inactive	–
CC(CCl)OC(C)CCl (stereo not given)	inactive	–
CCCCOC(=O)/C=C\C(=O)OCCCC	inactive	–
CC(O)c1ccccc1 (stereo not given)	inactive	–

SMILES	Potency	activation
NC1[C@H]2CN(c3nc4c(cc3F)c(=O)c(C(=O)O)cn4-c3ccc(F)cc3F)C[C@@H]12 (stereo not given in full)	inactive	–
CC1=CCC2C(C1)C2(C)C (stereo not given)	inactive	–
CN1[C@@H]2CC[C@H]1CC(OC(=O)C(O)c1ccccc1)C2 (stereo not given in full)	inactive	–
C#Cc1ccc(-c2ccccc2F)cc1	inactive	–
NC(=O)c1ccncc1	inactive	–
CCCOC(=O)c1ccc(C(=O)OCCC)nc1	inactive	–
O=C(O)Cc1ccccc1Oc1ccc(Cl)cc1Cl	inactive	–
O=C(O)Cc1cn(-c2ccccc2)nc1-c1ccc(Cl)cc1	inactive	–
CC1=NN(c2ccc(C(=O)O)cc2)C(=O)C1	inactive	–
CC(C)COC(=O)c1ccccc1	inactive	–
COC[C@H](c1ccc(C(F)(F)F)cc1)N1CCN(C2(C)CCN(C(=O)c3c(C)ncnc3C)CC2)C[C@H]1C	inactive	–
Cc1cc(C)c(NC(=O)CN(CC(=O)O)CC(=O)O)c(C)c1Br	inactive	–
CN(C)CCc1c[nH]c2ccc(C[C@H]3COC(=O)N3)cc12	inactive	–
Cn1c(N)c(N=O)c(=O)n(C)c1=O	inactive	–
COc1cc(C(=O)NS(=O)(=O)c2ccccc2C)ccc1Cc1cn(C)c2ccc(NC(=O)OC3CCCC3)cc12	inactive	–
CCOC(=O)CCC(=O)OCC	inactive	–
CC(C)(C)C1CCC(=O)CC1	inactive	–
CC1=NC(C)OC1C (stereo not given)	inactive	–
Cc1nc2ccccn2c(=O)c1CCN1CCC(C(=O)c2ccc(F)cc2)CC1	inactive	–
O[C@@H](CNC[C@H](O)[C@H]1CCc2cc(F)ccc2O1)[C@@H]1CCc2cc(F)ccc2O1	inactive	–
